# Reference: PubChem BioAssay (EPA / NIEHS)
# The source made the active and inactive calls. How the source made its calls: active means hit-call score of the fitted dose curve at least 0.9, where 1 is the maximum; inactive means score below 0.9.
# Experiment: ATG_TA_CIS: Attagene CIS-FACTORIAL HepG2 Assay for human TA Basal Promoter (AID 2282964)
# Conditions: HepG2 Attagene CIS-factorial TA basal promoter reporter; actives raise or lower the signal
# Procedure: ATG_CIS is a cell-based, multiplexed-readout assay that uses HepG2, a human liver cell line, with measurements taken at 24 hours after chemical dosing in a 24-well plate.ATG_TA_CIS is one of 52 assay component(s) measured or calculated from the ATG_CIS assay. It is designed to make measurements of mRNA induction, a form of inducible reporter, as detected with fluorescence intensity signals by Reverse transcription polymerase chain reaction (RT-PCR) and Capillary electrophoresis technology.Data from the assay component ATG_TA_CIS was analyzed into 1 assay endpoint. This assay endpoint, ATG_TA_CIS, was analyzed with bidirectional fitting relative to DMSO as the negative control and baseline of activity. Using a type of inducible reporter, measures of mRNA for gain or loss-of-signal activity can be used to understand the background control at the transcription factor-level as they relate to the gene . Furthermore, this assay endpoint can be referred to as a secondary readout, because this assay has produced multiple assay endpoints where this one serves a background control function. To generalize the intended target to other relatable targets, this assay endpoint is annotated to the background measurement intended target family, where the subfamily is internal marker.
# Human liver HepG2 cells are transiently transfected with multiple reporter transcription units (MRTUs) in 6-well plates using FuGene 6 reagent (Roche; 3 ml FuGene/1 mg DNA). The MRTU constructs are regulated by a cis-regulating element (promoter). […] A major difference between the CIS and TRANS system is that in CIS activities of endogenous TFs are measured, whereas the TRANS assay evaluates changes in activities of exogenous, chimeric NR-Gal4 proteins. […] At the end of 24 hour incubation, total RNA was isolated using TriZol reagent (Invitrogen). The isolated RNA is then reverse-transcribed using oligo(dT) primer and Mo-MLV reverse transcriptase (Invitrogen) with DNAse I (Ambion) treatment for 30 min. The one-tenth of the produced cDNA was amplified by PCR using Taq DNA polymerase (Invitrogen) and two reporter sequence-specific primers. The PCR products were fluorescently labeled by primer extension with 6-arboxyfluorescein (6-FAM) 5'-labeled reporter sequence-specific primer (2 min at 95 C, 20 s at 68 C and 10 min at 72 C) and these products were digested with 5U of HpaI (New England Biolabs) for 2h at 37 C. The fragments were purified using Qiaquick PCR columns (Qiagen), analyzed on an ABI 3130xL genetic analyzer (Applied Biosystems) with peak positions identified by using a set of X-rhodamine (ROX)-labeled MapMarker1000 molecular weight standards (BioVentures). The raw capillary electrophoresis data was processed using Attagraph software (Attagene).
SMILES,outcome,AC50
N#CCc1ccc(Cl)cc1Cl,inactive,–
Nc1ccc(N=Nc2ccccc2)c(N)n1,inactive,–
COC(=O)c1c(C)cc(O)c(C)c1O,inactive,–
CC(=O)Oc1ccc(C)cc1,inactive,–
CCCCCCCCCCCCCCCCCC#N,inactive,–
c1ccc(CNCc2ccccc2)cc1,inactive,–
O=C1Nc2ccccc2C1(c1ccc(O)cc1)c1ccc(O)cc1,–,61.7 µM (active)
C1=Cc2ccccc2C1,inactive,–
Nc1ncn([C@@H]2O[C@H](CO)[C@@H](O)[C@H]2O)c(=O)n1,inactive,–
COc1ccc(NC(C)=O)cc1N,inactive,–
C=CC(=O)NC(C)(C)CS(=O)(=O)O,inactive,–
CC(C)=CC1CC(C)CCO1 (stereo not given),inactive,–
CCCCC(CC)COC(=O)c1ccccc1O (stereo not given),inactive,–
O=C(O)CCCCCCCCCC(=O)O,inactive,–
CCCCCC(C)O (stereo not given),inactive,–
CC=CCO,inactive,–
CC=CC(F)(F)C(F)(F)C(F)(F)F,inactive,–
O=[N+]([O-])C1(Br)COCOC1,inactive,–
Nc1ccc2cc3ccccc3cc2c1,inactive,–
CCCCOCCOC(=O)COc1nc(Cl)c(Cl)cc1Cl,inactive,–

SMILES,outcome,AC50
C=CCOc1c(Br)cc(Br)cc1Br,inactive,–
C=C(C)C(=O)OCCOc1ccccc1,inactive,–
C[C@]12C=CC(=O)C=C1CC[C@@H]1[C@@H]2[C@@H](O)C[C@@]2(C)[C@H]1CC[C@]2(O)C(=O)CO,inactive,–
NC(CO)(CO)CO,inactive,–
CO[Si](CCC1CCC2OC2C1)(OC)OC (stereo not given),inactive,–
COC(=O)/C=C\C(=O)O,inactive,–
O=C(Nc1ccccc1SSc1ccccc1NC(=O)c1ccccc1)c1ccccc1,inactive,–
Cn1c([N+](=O)[O-])cnc1COC(N)=O,inactive,–
C=C1[C@H]2CC[C@@H]3[C@H]2C(C)(C)CCC[C@]13C,inactive,–
CC(C)CC(O)Cc1ccccc1 (stereo not given),inactive,–
NC(=O)NNC(N)=O,inactive,–
Cc1cc(=O)n(-c2ccccc2)n1C,inactive,–
O=C1CC2CC1C1CCCC21 (stereo not given),inactive,–
COC(=O)/C=C/C(C)=C\C=C\C(C)=C\C=C\C=C(C)\C=C\C=C(C)\C=C\C(=O)O,inactive,–
CCC(C)OC(=O)c1ccc(O)cc1 (stereo not given),inactive,–
O=C(Oc1ccccc1)c1ccc2ccccc2c1O,–,54.9 µM (active)
CC(=O)C=CC1C(C)=CCC(C)C1(C)C (stereo not given),inactive,–
CCOC(=O)N1CCC(=C2c3ccc(Cl)cc3CCc3cccnc32)CC1,–,7.49 µM (active)
COCCOCCOCCOCCOC,inactive,–
Cc1ccccc1C,inactive,–
